# Measurements as given in PubChem BioAssay AID651725 (National Center for Advancing Translational Sciences (NCATS), 2012).
# The campaign covered roughly 360,000 compounds. About 2,000 (0.56%) were called active. Another 2% or so got no clear call; they are omitted. Only a selection was taken, and actives are over-represented in it overall. A number with no mark means an inactive call. Rule as the data show it: active = activity change below about -65%; inconclusive = mostly about -30% to -63%; inactive = weaker than that.
# Target: Homeobox protein SIX1 (Homo sapiens) + Protein phosphatase EYA2 (Homo sapiens) (UniProt Q15475+O00167)
# Sequence (O00167 whole entry, looked up): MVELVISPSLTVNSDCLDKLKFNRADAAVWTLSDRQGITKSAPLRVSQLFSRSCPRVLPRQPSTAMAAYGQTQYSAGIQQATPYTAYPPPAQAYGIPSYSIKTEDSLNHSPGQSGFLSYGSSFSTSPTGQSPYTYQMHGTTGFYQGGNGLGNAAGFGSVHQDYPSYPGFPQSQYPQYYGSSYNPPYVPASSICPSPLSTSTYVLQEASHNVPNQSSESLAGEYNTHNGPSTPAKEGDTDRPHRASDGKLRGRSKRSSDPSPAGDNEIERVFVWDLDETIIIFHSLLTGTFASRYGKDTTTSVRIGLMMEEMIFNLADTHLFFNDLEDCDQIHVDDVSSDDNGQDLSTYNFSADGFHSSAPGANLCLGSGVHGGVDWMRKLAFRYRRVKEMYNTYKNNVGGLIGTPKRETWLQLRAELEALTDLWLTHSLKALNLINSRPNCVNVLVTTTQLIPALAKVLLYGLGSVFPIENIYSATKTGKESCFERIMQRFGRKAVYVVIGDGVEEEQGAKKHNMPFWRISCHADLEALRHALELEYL
# Sequence (Q15475 whole entry, looked up): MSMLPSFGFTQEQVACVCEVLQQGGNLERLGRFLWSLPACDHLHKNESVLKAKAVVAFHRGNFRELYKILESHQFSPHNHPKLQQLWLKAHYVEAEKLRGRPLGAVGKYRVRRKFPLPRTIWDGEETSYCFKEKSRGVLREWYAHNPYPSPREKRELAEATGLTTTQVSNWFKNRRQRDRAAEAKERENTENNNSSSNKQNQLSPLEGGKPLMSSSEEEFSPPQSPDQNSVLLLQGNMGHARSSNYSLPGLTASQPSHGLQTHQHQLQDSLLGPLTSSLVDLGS
# Test: qHTS Assay for Inhibitors of the Six1/Eya2 Interaction
# Conditions: AlphaScreen GST-Six1/His-Eya2 binding, biochemical; active compounds read low
# Description: Its expression is low or undetectable in normal adult breast tissue but the gene is over-expressed in 50% of primary breast tumors and 90% of metastatic lesions. […] Similar to Six1, Eya2 is also not expressed in most normal adult tissues, but is reexpressed in cancers. The Six1-Eya interaction is essential for proliferation during embryonic development, and both Six1 and Eya2 have been independently implicated in the same types of cancer. Because Six1 and Eya2 are embryonic genes with little expression in adult tissues, inhibitors of their expression/activity are likely to have limited side effects. Our goal is to identify inhibitors of the Six1/Eya interaction for potential cancer therapy. To this end, we have developed a homogenous AlphaScreen assay targeting the Six1/Eya interaction. We performed a large scale HTS of the Molecular Libraries Small Molecule Repository (MLSMR) to identify inhibitors of the Six1/Eya interaction as potential anti-cancer therapeutics. Compounds identified can also be used as chemical probes to better understand the biological functions of Six1 and Eya. NIH Chemical Genomics Center [NCGC] NIH Molecular Libraries Probe Centers Network [MLPCN] MLPCN Grant: DA033147 Assay Submitter (PI): Rui Zhao, University of Colorado Denver
# The first step of the 5 uL AlphaScreen assay is to dispense assay buffer (50 mM Tris, pH 8.0, 300 mM NaCl, 0.05% BSA, 0.02% Tween 20, 1 mM TCEP) into a Greiner 1536 white solid bottom microtiter plate (789175-F). Five microliters is added to Column 1, 4 uL is added to Column 2 and 3 uL is added to Columns 3 through 48. A 5X protein solution (250 nM GST-Six1 protein + 500 nM His-tagged Eya2 protein) is mixed and 1 uL is dispensed to Columns 3-48. Using a 1536 pintool, 23 nL of compound is transferred to the assay plate. A solution of 5X AlphaScreen beads is mixed (50 ug/mL Glutathione linked donor beads + Nickel chelated acceptor beads) and 1 uL is dispensed to Columns 2-48. The assay plate is incubated for one hour, with a lid, at 37 deg C in the dark. The plate is read using a Perkin Elmer Envision using an AlphaScreen protocol.
# % is scaled to controls: 0 for no effect and ±100 for the full control effect.
row,Compound,activity change
1,CCOC(=O)[C@]12CCCC=C1N(CCC1=CCCCC1)C(=O)[C@H](CC(=O)NCCCCc1ccccc1)C2,-0.886%
2,CCOC(CNC(=O)C1CCN(S(=O)(=O)c2ccc3nc4c(c(C(=O)O)c3c2)CC(C)CC4)CC1)OCC (configuration not stated),-16.3%
3,O=c1[nH]c2ccccc2n2c(-c3ccccc3)nnc12,-65.3% (active)
4,Cc1c(NC(=O)CSc2nnc(-c3cccnc3)n2N)c(=O)n(-c2ccccc2)n1C,10.2%
5,CCOC(=O)[C@]12CCCC=C1N(CCC1=CCCCC1)C(=O)[C@H](CC(=O)N1CCOCC1)C2,8.54%
6,CCNC(=S)N1CCN(c2ncccn2)CC1,1.47%
7,C[C@H]1COc2cc(N3CCSCC3)ccc2S(=O)(=O)N1,3.55%
8,NC(=S)NN=Cc1ccc(OC(=O)COc2cc(Cl)c(Cl)cc2Cl)cn1,-93.5% (active)
9,Cc1ccc(S(=O)(=O)N2[C@@H](Cc3ccccc3)CO[C@H]2CC(=O)OCc2ccccc2)cc1,-3.63%
10,Cc1nnc(N/N=C/c2ccccn2)[nH]c1=O,-72.8% (active)
11,CCN(CC)CCn1c(/N=C/c2cc(Br)ccc2O)nc2ccccc21,4.55%
12,Cn1c(N)c(C(=O)COC(=O)c2ccc3ccccc3c2)c(=O)n(C)c1=O,-0.607%
13,CC(=NNC(=O)c1ccc2nc[nH]c2c1)c1ccc(Br)cc1,0.936%
14,Nc1ncnc2c1ncn2[C@@H]1O[C@H](CNCc2cccn2-c2nccs2)[C@@H](O)[C@H]1O,0.147%
15,CCOC(=O)c1cc2cc(OC)ccc2n1C1CCN(C)CC1,1.46%
16,CC(=O)N1c2ccc(S(=O)(=O)N3CCC(C(=O)NCc4ccc(F)cc4)CC3)cc2CC1C (configuration not stated),-0.504%
17,Cc1ccc(S(=O)(=O)NC2CCCCCC2)cc1,8.84%
18,COC(=O)c1ccc2nc(-c3ccccc3)c(Cc3ccc(OC)cc3C)n2c1,0.0747%
19,O=C(NCc1ccccc1Cl)C1CCC(CNc2c(N3CCCCC3)c(=O)c2=O)CC1 (configuration not stated),5.37%
20,COc1ccc(S(=O)(=O)Nc2ccc(F)cc2)c(C)c1C,-0.291%
21,O=C(CCC(=O)N/N=C/c1ccc(Br)o1)N/N=C/c1ccc(Br)o1,0.575%
22,O=C(CSc1nnc(-c2ccncc2)o1)Nc1cccc(Cl)c1,-1.81%

row,Compound,activity change
1,COc1ccc(/C=N/Nc2ncnc3sc4c(c23)CCCC4)cc1O,-78.1% (active)
2,O=C(N[C@H]1CC[C@H](CC(=O)N2CCCCC2)O[C@@H]1CO)c1cccc(F)c1,-8.77%
3,Cc1cccc(N(C(=O)c2ccc(CN3CCOCC3)o2)C(C(=O)NC2CCCCC2)c2ccc(F)cc2)c1 (configuration not stated),0%
4,CCN(CC)c1ccc(/C=N/NC(=O)c2cnccn2)c(O)c1,-91.7% (active)
5,O=C(O)C1C2CC2CN1C(=O)c1ccc(Cl)cc1Cl (configuration not stated),2.75%
6,O=[N+]([O-])c1cccc(S(=O)(=O)NCc2ccccn2)c1,-5.71%
7,O=C1CCN(CCCc2ccccc2)CCN1CCO,-23.5%
8,COC(=O)[C@]12CCCCC=C1N(CCC1=CCCCC1)C(=O)[C@H](CC(=O)N1CCSCC1)C2,-5.23%
9,Cc1[nH]c2ccccc2c1C(=O)c1cc([C@H](NC(=O)OC(C)(C)C)C(C)C)sc1N,-28%
10,CCOC(=O)C1C(C)C(C(C)(C)C)N(S(=O)(=O)c2ccc(C)cc2)C1c1ccccc1 (configuration not stated),6.65%
11,Cc1nc2ccccc2n1CC(=O)N/N=C/c1cccs1,-11.4%
12,O=C(NCCN1CCOCC1)Nc1cccc(Cl)c1,3.67%
13,c1ccc(-c2nccc(-c3ccc(-n4cnc5ccccc54)cc3)n2)nc1,-10.5%
14,COc1cccc(/C=N/NC(=O)c2[nH]nc3c2CCc2ccccc2-3)c1O,-65.7% (active)
15,O=C(NCCCn1ccnc1)C(=O)NCC1OCCN1S(=O)(=O)c1cc(F)ccc1F (configuration not stated),-72.2% (active)
16,CC(=NNC(=S)N1CCCCCC1)c1ccccn1,-88.5% (active)
17,COC(=O)[C@]12CCCCC=C1N(Cc1ccco1)C(=O)[C@H](CC(=O)NCC1CCCCC1)C2,4.18%
18,S=C(NN=Cc1ccccn1)Nc1ccccn1,-91.9% (active)
19,Cc1cccc(C)c1NC(=O)C(c1cccc(F)c1)N1CCN(C)CC1 (configuration not stated),1.36%
20,O=C(C[C@H]1CC[C@H]2[C@@H](COC[C@H](O)CN2C(=O)c2ccccn2)O1)N1CCN(c2ccccc2)CC1,-7.33%
21,Cn1c(CC(=O)Nc2ccccc2)nnc1SCC(=O)c1ccccc1,3.83%
22,CO[C@@H]1CN(C)C(=O)c2cc(NC(=O)Nc3cc(F)ccc3F)ccc2OC[C@H](C)N(C(=O)c2ccccn2)C[C@@H]1C,-5.82%

row,Compound,activity change
1,COc1cc(C(=O)Nc2ncccc2C)ccc1OCC(=O)N1CCOCC1,7.15%
2,O=C(NCCc1ccco1)c1nn(Cc2ccccc2)c(=O)c2ccccc12,-4.25%
3,CCOC(=O)N1CCN(C(=O)C[C@@H]2C[C@@]3(C(=O)OC)CC(C)(C)CC=C3N(Cc3ccco3)C2=O)CC1,-1.81%
4,Oc1c(CN2CCN(c3ccc(F)cc3)CC2)cc(Cl)c2cccnc12,-81.4% (active)
5,CCC(CC)C(C(=O)NC1CCCC1)N1CCN(c2cc(C)nc3ccccc23)CC1 (configuration not stated),0.151%
6,COC(=O)[C@@]12C[C@@H](CC(=O)NCCCCc3ccccc3)C(=O)N(CCc3ccc(OC)c(OC)c3)C1=CCC(C)(C)C2,-8.99%
7,O=C(NCCOc1ccccc1)c1ccccc1F,6.38%
8,CC(C)OC(=O)CC(=O)CC(O)c1cccc([N+](=O)[O-])c1 (configuration not stated),-3.63%
9,O=C(NCc1ccccn1)c1cnc2sccn2c1=O,-1.07%
10,COc1ccc2c(c1)c(C(=O)N/N=C/c1cccs1)c(C)n2C,-4.11%
11,COC(=O)C[C@@H]1C=C[C@@H](NC(=O)c2cccnc2)[C@@H](CO)O1,13.6%
12,O=C(Nc1ccccc1)Oc1cccc2cccnc12,-91.9% (active)
13,Cc1ccc(S(=O)(=O)N2CC3C(=O)C[C@@H](c4ccccc4Cl)N(S(=O)(=O)c4ccc(C)cc4)C3CC2c2ccccc2)cc1 (some centres not stated),-4.43%
14,O=C(Oc1ccc(F)cc1)N1CCOCC1,-1.89%
15,O=[N+]([O-])c1ccc(N/N=C2/CCCCC2c2ccccn2)c([N+](=O)[O-])c1 (configuration not stated),-4.9%
16,N#Cc1ccc(C(C(=O)NCc2ccccc2)n2c(=O)c(-c3ccco3)nc3ccccc32)cc1 (configuration not stated),2.42%
17,CCn1c(/C=N/NC(=O)c2ccc(OC)cc2)nc2ccccc21,-12.5%
18,CCN(CC)CCNCC(=O)Nc1ccc(Oc2ccccc2)cc1,-5.73%
19,O=C(NC1CCCCC1)C(c1cc2ccccc2o1)n1c(=O)c(-c2ccco2)nc2ccccc21 (configuration not stated),6.65%
20,COC(=O)C1=C(C)NC(=O)/C1=C/c1ccc(CNS(=O)(=O)c2ccc(C)cc2)o1,-8.38%
21,FC(F)(F)c1cccc(-c2nc3ccccc3n2C(c2ccccc2)c2nc3ccccc3[nH]2)c1 (configuration not stated),-13.3%
22,COc1ccc(CC(=O)N/N=C(\C)c2ccccn2)cc1,-85.5% (active)

row,Compound,activity change
1,Cc1cc(OCc2cc(C(=O)NCc3cc(C(C)C)no3)no2)cc(C)c1Cl,14%
2,CCN(CC)c1ccc(NC(=O)c2ccc(Cl)nc2)cc1,-10.4%
3,C/C(=N\Nc1ccc(Cl)nn1)c1ccccc1O,-71.4% (active)
4,CCc1c(-c2ccc(F)cc2)ncn1Cc1cccc(-c2ccccc2)c1,-29.6%
5,O=C(CN1C(=O)c2cccc3cccc(c23)C1=O)N1CCCCC1,2.22%
6,CCC(C(=O)Nc1c(C)cccc1C)n1c(-c2cc(C)cs2)nc2ccccc21 (configuration not stated),4.28%
7,COc1cc(N2CCCC2)c(OC)cc1/C=C(/C#N)c1cccc(Br)c1,-67% (active)
8,Cc1ccc(C(=O)Nc2c(-c3ccccc3)[nH][nH]c2=O)cc1,3.7%
9,CCOC(=O)[C@]12CCC=C1N(Cc1ccco1)C(=O)[C@H](CC(=O)N1CCSCC1)C2,13%
10,Cc1ccc(S(=O)(=O)N[C@H](CO)C(C)C)cc1,4.31%
11,COc1cccc(-c2ccc3c(c2)S(=O)(=O)c2cccc(C(=O)O)c2C3=O)c1OC,-5.18%
12,CCN(CC(=O)NC1CCS(=O)(=O)C1)S(=O)(=O)c1ccccc1 (configuration not stated),9.89%
13,CCCCCCCCN1C(=O)[C@H](CC(=O)NCc2cccc3ccccc23)C[C@@]2(C(=O)OC)CCCCC=C12,0.0747%
14,C/C(=N/Nc1ccc(Cl)cc1)c1cnnc(-c2ccccc2)n1,9.69%
15,Cc1ccc(S(=O)(=O)N(C)c2ccc(OCC(=O)OCc3ccc(C#N)cc3)cc2)cc1,5.43%
16,Cc1nc2ccccc2nc1N/N=C/c1ccc(O)cc1O,-69.1% (active)
17,Cc1cc(Br)cn2c(Cc3ccccc3C(F)(F)F)c(C3CCCCC3)nc12,11.6%
18,O=S1(=O)CC(N2CCN(Cc3ccccc3F)CC2)CN1Cc1cn(Cc2cccc(C(F)(F)F)c2)nn1 (configuration not stated),1.67%
19,CCCCOCCCNC(=O)C[C@@H]1C[C@@]2(C(=O)OC)CCCCC=C2N(CCC2=CCCCC2)C1=O,-2.51%
20,Cc1cc(OC(=O)c2ccc(Cl)cc2)cc(=O)n1C,-92.4% (active)
21,Cc1ccc(S(=O)(=O)n2oc(=O)c(C3CCCCC3)c2N)cc1,-78.3% (active)
